# Compound activity as filed in PubChem BioAssay.
# Rpn11 block – Rpn11 (PSMD14) deubiquitinase inhibitors, primary screen, biochemical, fluorescence polarization, uHTS | human 26S proteasome, Ub4-pepOG fluorescence polarization; 20S core pre-blocked with epoxomicin | inhibition, % at 20 µM | 360,000 compounds, 0.59% hits;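 active = inhibition at 20 µM, scaled to each plate's controls, above about 33%, limit read from the data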
# CTSL1 counter – Fasciola hepatica cathepsin L1 inhibitors, primary screen, counter-screen for PFM18AAP inhibitor project, biochemical, QFRET, fluorogenic peptide substrate; inhibition, % at 5.96 µM; recombinant F. hepatica cathepsin L1, Z-Leu-Arg-MCA fluorescence; 300,000 compounds, 0.49% hits;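 active = inhibition above the mean of all tested compounds plus 3 SD, set per screening campaign, cut at about 17% in these data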;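 also: 0% = plate median of test compound wells and 100% = 1 µM Z-Phe-Ala-diazomethylketone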
# PHOSPHO1 block – PubChem AID 1565; Phosphoethanolamine/phosphocholine phosphatase (Homo sapiens), Q8TCT1; recombinant PHOSPHO1, absorbance phosphatase assay; inhibition, % at 13.3 µM; 290,000 compounds, 1.1% hits; in the data active = inhibition above about 60%
# HNF4A DNA FP – change in binding of human HNF4A to DNA, primary screen, biochemical, fluorescence polarization, FITC-DNA; activity change, % at 10 µM; 360,000 compounds, 0.3% hits; 1 h; Hepatocyte nuclear factor 4-alpha (Homo sapiens), P41235; in the data active = activity change above about 30%, passing the limit was not always enough
# CendR NRP1 mod – modulators of CendR peptide binding to NRP-1, primary screen, biochemical, fluorescence polarization, uHTS; Neuropilin-1 (Homo sapiens), O14786; 360,000 compounds, 0.85% hits; FAM-RPARPAR peptide binding to NRP-1; AID 602438, 2012; inhibition, % at 25 µM;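 active = inhibition or corrected inhibition above about 18%, plus a signal ratio from 0.5 to 1.5, limit read from the data, passing the limit was not always enough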
# TPT1 inh – Candida albicans TPT1 enzyme inhibitors, primary screen, biochemical, fluorescence polarization; tRNA 2'-phosphotransferase TPT1 (Candida albicans SC5314); recombinant caTPT1, FP RNA substrate dephosphorylation; inhibition, % at 5 µM; 300,000 compounds, 0.81% hits; AID 1962, 2009;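 active = inhibition above the mean of all tested compounds plus 3 SD, set per screening campaign, cut at about 24% in these data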;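 also: plate controls were DMSO alone for no effect and ferristatin control at 100 nM for full effect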
# Active calls of the source: *; . = no result shown. Rows were chosen to be rich in hits. Some 3.3% of all compounds tested hit in one or more screens of this group.
SMILES,Rpn11 block,CTSL1 counter,PHOSPHO1 block,HNF4A DNA FP,CendR NRP1 mod,TPT1 inh
NC(=S)NC1CCS(=O)(=O)C1 (centres undefined),-4,24*,-23,1,8,3
CN1C(=O)C(O)(CC(=O)/C=C/C=C/c2ccccc2)c2ccccc21 (centres undefined),-4,32*,13,-3,4,0
CCOC(=O)c1[nH]c2ccc(Br)cc2c1NC(=O)CCN1CCCC(C)(C)C1,-4,1,4,0,29*,0
Cc1ccc(-n2nc3c(=O)n(CCCC(=O)NCc4ccco4)nc(C)c3c2C)cc1,-4,4,64*,3,1,-4
c1cncc(-c2nn3c(Cn4cnc5ccccc54)nnc3s2)c1,8,1,69*,12,4,-1
NS(=O)(=O)c1ccc(NS(=O)(=O)c2ccc(C3CNC(=O)C3)cc2)cc1 (centres undefined),2,14,23,-2,-3,0
Nc1c(C(=O)Nc2ccc(S(=O)(=O)N3CCCC3)cc2)sc2nc3ccc(OC(F)(F)F)cc3cc12,.,2,-24,43*,-109,18
Cc1nc2ncnn2c(N2CCN(C(=O)c3cccc(F)c3)CC2)c1C,-5,-3,6,-3,26*,-2
CCn1c(COc2cccc(OC)c2)nnc1SCC(=O)Nc1cccc(OC)c1,-3,0,45,0,-2,-2
O=C1CCC(OCc2ccccc2)CCN1CC[C@@H](Sc1ccccc1)c1ccccc1 (some centres undefined),.,.,.,2,-6,.
O=C(C#Cc1cccc([N+](=O)[O-])c1)c1ccccc1,-1,22*,26,0,5,1
COc1cc(OC)c(C2CC(=O)N3CN(c4ccccc4)CSC3=C2C#N)cc1OC (centres undefined),4,1,103*,-1,-12,-3
Cc1ccc(CN2CCS(=O)(=O)CC2)cc1,-1,0,12,-3,27*,-3
O=C(/C=C/c1ccccc1)c1ccccc1,-3,-1,8,0,-5,-3
CCCc1nc2oc3c(NCCN(C)C)ncnc3c2c2c1CCCC2,-12,1,19,14,11,1
CCC1(C)CC(c2nc(-c3ccc(OC)cc3)cs2)CCS1 (centres undefined),1,2,-1,6,32*,3
CCOC(=O)C1(Cc2ccccc2C)CCCN(C(=O)CCn2nccc2C)C1 (centres undefined),-6,-3,-10,2,8,2
COc1ccc(C2C(C(=O)c3cccs3)=C(O)C(=O)N2c2nncs2)cc1 (centres undefined),-179,1,71*,-108,130,-36
O=S(=O)(c1ccc(SCCOc2ccc(F)cc2)nc1)N1CCCC1,0,.,.,4,18,.
CNC(=O)C(=O)NCC1OCCCN1S(=O)(=O)c1ccc(F)cc1C (centres undefined),-18,1,27,0,27*,-1
CC(C(=O)N1CCN(c2ccc(Cl)cc2)CC1)c1ncc(C(F)(F)F)cc1Cl (centres undefined),3,-1,16,0,47*,-3
O=C(NCc1ccco1)C1CCN(S(=O)(=O)c2cccc([N+](=O)[O-])c2)CC1,-6,7,45,-2,28*,-5
CCOC(=O)CN1NC2(CCCCCCC2)NC1=S,8,14,8,2,-7,-3
COC(=O)c1c(-c2ccc(C)cc2)csc1NC(=O)c1c(-c2ccccc2)noc1C,.,4,-15,.,.,0
Cc1ccc(C2(C)NC(=O)N(CC(=O)Nc3nc(-c4ccccn4)cs3)C2=O)cc1 (centres undefined),3,5,.,3,-2,1
SMILES,Rpn11 block,CTSL1 counter,PHOSPHO1 block,HNF4A DNA FP,CendR NRP1 mod,TPT1 inh
c1ccc2sc(N3CN(CCN4CCOCC4)CN(c4nc5ccccc5s4)C3)nc2c1,-6,-2,14,-5,0,-3
O=C(NCCc1ccccc1)C1CCCN(c2ncnc3c2nc2n3CCCCC2)C1 (centres undefined),4,5,56,3,12,0
Cc1ccc(/C=N/NC(=O)CSc2nnc(-c3ccc(Cl)cc3)n2-c2ccccc2)o1,-1,3,21,-2,43*,7
O=C(O)c1ccc(S(=O)(=O)Cc2ccccc2)cc1,-2,-2,27,1,5,0
C/C(=N/Nc1ccc([N+](=O)[O-])cc1)c1c[nH]c2ccccc12,.,.,30,70*,-179,.
O=[N+]([O-])c1ccc(/C([O-])=C(/C(=S)NCc2ccco2)[n+]2ccccc2)cc1,-7,1,17,-6,3,-2
CCOc1ccc(NC(=O)Nc2ccc(Cc3ccncc3)cc2)cc1,-8,-4,37,-1,6,-22
O=c1cc(-c2cccc(Br)c2)oc2cccc(O)c12,-3,2,27,-4,-2,-2
COC(=O)c1cccc(NC(=O)CSc2nnc(-c3ccco3)o2)c1,1,0,-6,-5,1,0
COc1cc(OC)c2ccc(=O)oc2c1C(CCN1CCCC1)c1ccc(N(C)C)cc1 (centres undefined),5,1,31,4,14,3
Nc1ccn([C@@H]2O[C@H](CNC(=O)[C@@H](Cc3cccnc3)NC=O)[C@@H](O)[C@H]2O)c(=O)n1,4,.,.,1,-4,.
COc1ccc(C2CC(c3cccs3)=NN2C(=O)CCl)cc1OC (centres undefined),16,58*,36,6,-35,0
N#CC1=C2SCN(c3ccccc3)CN2C(=O)CC1c1ccccc1Cl (centres undefined),5,3,86*,-5,-12,4
CC(C)(C)c1cn(-c2ccc(F)cc2)c(=S)[nH]1,-10,1,69*,-1,-4,2
NC(=S)N/N=C/c1cccc(Br)c1,0,12,-73,0,4,0
COc1ccc(-c2nnc3sc(-c4ccco4)nn23)cc1OC,-2,0,-23,-1,-10,0
CCCn1nnnc1SCC(=O)N1C(C)CCCC1C (centres undefined),1,-6,0,-2,22*,2
Cc1cccc(N(C(=O)c2snc(C(N)=O)c2N)C(C(=O)NCC2CCCO2)c2c[nH]c3ccccc23)c1 (centres undefined),0,2,32,-2,-6,1
NC(=S)N/N=C/c1cccc(O)c1O,-11,1,-56,3,0,4
CCC1(c2ccc(Cl)cc2)NC(=S)N(c2ccc(C)c(C)c2)N1 (centres undefined),5,6,68*,4,-2,-1
CN(Cc1cc([N+](=O)[O-])ccc1Cl)C(=O)C[n+]1ccccc1,12,-4,46,4,-7,3
CC(C)(CNC(=O)c1cc2ccccc2o1)N1CCOCC1,-1,6,68*,0,0,-5
